A number with no mark means an inactive call.
What was measured:
Settings in all cases: 60 µM; 5 days; temperature: 20 °C
Meloidogyne hapla J2 = experiment: proportion of mobile M. hapla J2 relative to DMSO control (fraction of DMSO control); higher = more viable, less nematicidal, active = 0.7 or less
Summary of the method: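 Sealed 96-well plates, each well holding around 25 M. hapla J2 in distilled water with compound pinned to 60 µM final (0.6% v/v DMSO), were shaken at 200 rpm for 5 days at 20 °C. Then 2 µL of 1 M NaOH was added to each well. Microscope-scored mobility was normalised to the mean of DMSO-only wells from the same plate. Eight such wells were on each plate, and the two biological replicates were averaged.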

[1] = test system: Caenorhabditis elegans dauer (daf-2(e1370)); experiment: proportion of mobile C. elegans dauer larvae relative to DMSO control (fraction of DMSO control); higher = more viable, less nematicidal, active = 0.63 or less; extreme values may be limits of the assay
Summary of the method: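 Synchronized C. elegans larvae were kept for 48 h at 25 °C on MYOB plates seeded with E. coli OP50 to induce dauer formation, and roughly 20 dauers were transferred into each well of a 96-well plate containing liquid NGM. Compound was pinned in to a final concentration of 60 µM with 0.6% v/v DMSO, and the sealed plates were shaken at 200 rpm for 5 days at 20 °C. The fraction of mobile worms was scored under a dissection microscope against DMSO-only wells and averaged across two biological replicates.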

Ditylenchus dipsaci = experiment: proportion of mobile D. dipsaci (mixed stage) relative to DMSO control (fraction of DMSO control); higher = more viable, less nematicidal, active = 0.86 or less; extreme values may be limits of the assay
Summary of the method: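 Mobility, expressed relative to DMSO controls, is the mean of two biological replicates. The test organisms were D. dipsaci grown on pea plants in Gamborg B-5 agar and extracted into water by filter funnel, with about 20 added per well of a 96-well plate in distilled water. Compound was pinned to 60 µM final (0.6% v/v DMSO), plates were sealed and shaken at 200 rpm for 5 days at 20 °C, and mobile worms were scored under a microscope once 2 µL 1 M NaOH had been added.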

Compound | proportion of mobile M. hapla J2 (Meloidogyne hapla J2) | proportion of mobile C. elegans dauer larvae [1] | proportion of mobile D. dipsaci (Ditylenchus dipsaci)
CC(Sc1nnc(-c2ccccc2)o1)C(=O)Nc1nccs1 (stereo unspecified) | 1 | 1 | 1
O=C(CSc1nnc(-c2ccccc2)o1)Nc1ccccc1F | 0.85 | 1 | 1
Cc1ccc(-c2nc(-c3ccc(F)cc3)no2)cc1 | 1.04 | 0 (active) | 0.708 (active)
COc1cccc(-c2nc(-c3ccc(Br)cc3)no2)c1 | 0.997 | 0.6 (active) | 1
CCc1ccc(NC(=O)CSc2nnc(-c3ccco3)o2)cc1 | 0.899 | 1 | 1
Clc1ccc(CSc2nnc(-c3ccc(Cl)cc3)o2)cc1 | 0.914 | 1 | 1
COc1ccc(-c2noc(-c3ccc(Br)cc3)n2)cc1 | 1.04 | 1 | 1
C=CCOc1cccc(-c2nc(-c3cccnc3)no2)c1 | 1.03 | 1 | 1
Cc1ccccc1OCc1nc(-c2ccc(Br)cc2)no1 | 0.788 | 1 | 1
COc1cccc(-c2noc(COc3ccc(C)c(C)c3)n2)c1 | 1.06 | 1 | 1
Clc1ccc(-c2noc(-c3cccnc3)n2)cc1 | 1 | 0.452 (active) | 1
COc1nc2ccc(C)cc2cc1-c1noc(-c2ccncc2)n1 | 0.849 | 1 | 1
Cc1ccc(-c2nc(-c3cccc(C(F)(F)F)c3)no2)cc1 | 1.04 | 1 | 1
Cc1ccc(NC(=O)CSc2nnc(-c3ccco3)o2)cc1Br | 1.03 | 1 | 1
FC(F)(F)c1ccc(-c2noc(-c3ccccc3Cl)n2)cc1 | 1.04 | 1 | 1
Cc1cc(OCc2nc(-c3ccccn3)no2)cc(C)c1Cl | 1.05 | 1 | 1
Cc1ccc(-c2nnc(SCc3ccccc3C)o2)cc1 | 1.06 | 1 | 1
